Results as given in PubChem BioAssay AID1851 (National Center for Advancing Translational Sciences (NCATS), 2009).
Screen size: about 16,000 compounds; about 4,000 (25%) were called active. Roughly 26% stayed inconclusive and do not appear here. These entries were drawn from the full list. Unmarked numbers belong to inactive results. Calls come from the whole dose curve; as a rule, active = well fitted curve in the direction sought with a large enough effect; inconclusive = small, poorly fitted or top-dose-only effect, or effect the other way; inactive = no such curve, though single readings can be large or run the other way.

The molecules below were run against Cytochrome P450 2C9 (Homo sapiens) (UniProt P11712) (assay: Cytochrome panel assay with activity outcomes). Details: recombinant CYP, pro-luciferin dealkylation, luminescence, p450-cyp2c9; series mostly up to 57.1 µM; activity, negative = inhibition: at the top concentration.
% is set by controls: 0 for no effect and ±100 for the full control effect.

Sequence of Cytochrome P450 2C9 (Homo sapiens) (P11712 whole entry, looked up): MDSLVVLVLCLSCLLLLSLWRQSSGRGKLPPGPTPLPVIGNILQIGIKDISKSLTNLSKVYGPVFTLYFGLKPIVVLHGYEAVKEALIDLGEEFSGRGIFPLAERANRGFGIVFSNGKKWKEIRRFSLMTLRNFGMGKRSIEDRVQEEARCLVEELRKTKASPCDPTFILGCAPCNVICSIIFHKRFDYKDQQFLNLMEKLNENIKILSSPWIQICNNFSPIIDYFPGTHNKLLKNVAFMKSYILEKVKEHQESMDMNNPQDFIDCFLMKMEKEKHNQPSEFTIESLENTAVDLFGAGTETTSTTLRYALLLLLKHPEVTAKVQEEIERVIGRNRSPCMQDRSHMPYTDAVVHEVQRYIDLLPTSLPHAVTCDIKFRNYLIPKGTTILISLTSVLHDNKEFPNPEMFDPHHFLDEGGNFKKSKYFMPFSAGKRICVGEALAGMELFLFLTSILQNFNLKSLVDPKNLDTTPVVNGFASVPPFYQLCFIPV

SMILES	activity, negative = inhibition	AC50
NC(=O)c1cccc(N)c1		12.6 µM (active)
COC(=O)c1cccc(NC(=O)Nc2ccc(Cl)c(Cl)c2)c1		2.51 µM (active)
Cc1nc2c(C(=O)N3CCOCC3)cnn2c(C)c1Cc1ccc(Cl)cc1		7.94 µM (active)
CCCC[C@@H]1C[C@H]1C(NC(=O)c1cccs1)c1ccccc1C(F)(F)F (some centres not stated)		1 µM (active)
CCCCOc1ccc(OC(=O)c2cccnc2)cc1		14.1 µM (active)
CC(=O)/C(=N\N=C(N)N)c1ccccc1	11.7% [at 11.4 µM]	
CN(Cc1ccco1)c1ncnc2ccc(-c3cccnc3)cc12	-16.8% [at 2.29 µM]	
CO[C@@H]1COC(=O)C/C=C\[C@H](C)COC(=O)[C@H](C)NC(=O)C/C=C\[C@H]1C	-7.79% [at 11.4 µM]	
COc1cccc(Nc2ncc3ncc(=O)n(C)c3n2)c1	-22.8%	
CN1CCN(c2ncnc3ccc(-c4ccc(C(=O)N(C)C)cc4)cc23)CC1	17.4% [at 2.29 µM]	
COc1cc2nc(N(C)CCCNC(=O)[C@@H]3CCCO3)nc(N)c2cc1OC	-16.9% [at 25.6 µM]	
O=c1cnc2cnc(Oc3ccccc3)nc2n1Cc1ccc(F)cc1		15.8 µM (active)
O=c1c(-c2ccc(F)cc2)nc2cnc(N3CCNCC3)nc2n1C1CC1		1 µM (active)
O=[N+]([O-])c1cc(/C=N/N2CCN(C3c4ccccc4-c4ccccc43)CC2)ccc1Cl	-13.6%	
COc1ccc(NC(=O)N2CCC3(CC2)CCN(C(=O)c2cccn2C)CC3)cc1	-9.28%	
CC(=O)/C=C/c1ccc2ccccc2n1	-7.35%	
Cc1cc(NC(=O)c2nn(C)c(C)c2[N+](=O)[O-])no1	-8.43%	
N#C/C(=C\Nc1ccccn1)C(=O)c1ccco1		3.16 µM (active)
Cn1sc(NC(=O)c2ccccc2)nc1=O		14.1 µM (active)
N#Cc1c(NC(=O)C(F)(F)F)sc2c3c(=O)c4ccccc4c(=O)c=3oc3ccccc3c12		0.0501 µM (active)
O=C(CCN1C(=O)c2ccccc2C1=O)NC(=S)Nc1cccc(Cl)c1		10 µM (active)
COc1ccc(-n2c(-c3ccccc3)nc(=S)c3c2CCCC3)cc1	-24.3%	
O=C(c1csnn1)N1CCC2(CC1)CN(Cc1cc(C(F)(F)F)cc(C(F)(F)F)c1)C2	17.2%	
Cn1c(=O)n(CCC(=O)O)c2ccccc21	23.1%	
Cn1c(CCC(=O)Nc2ccc(N3CCOCC3)cc2)nc(=O)c2ccccc21	13.8%	

SMILES	activity, negative = inhibition	AC50
Cc1cc(O)c(C(C)C)cc1NC(=O)Nc1cccc2ccccc12	-7.14% [at 11.4 µM]	
O=C(c1cnccn1)N1CCC[C@@]2(CCN(C(c3ccccc3)c3ccccc3)C2)C1	-14.3%	
COc1ccc(Cc2c(N)nc(N)nc2N)cc1	11.5%	
CCc1ccc(NC(=O)Cn2nc(C(F)(F)F)c3c2CCC3)cc1	-29%	
CCOC(=O)c1cccc2c1-c1ccccc1/C2=N/O		8.91 µM (active)
Cc1ccc(Nc2nc(Cl)nc(N(C)C#N)n2)cc1		15.8 µM (active)
Cc1cnc(CNc2ncncc2-c2ccccc2C#N)cn1	-5.28% [at 2.29 µM]	
Cc1c(Br)c([N+](=O)[O-])nn1C(C)C(=O)Nc1nccs1 (configuration not stated)		3.55 µM (active)
Cc1cc(NC(=O)C2=C(O)c3ccccc3S(=O)(=O)N2C)no1	-7.47% [at 25.6 µM]	
Cc1cccc(NC(=O)N(Cc2nc3ccccc3c(=O)[nH]2)C2CCCC2)c1		5.62 µM (active)
C[C@@H]1O[C@@H](O)[C@@H](O)[C@H](O)[C@H]1O	0.774% [at 11.4 µM]	
CCOC(=O)N/N=C\c1ccc([N+](=O)[O-])o1	18.8%	
COC(=O)[C@@]1(Cc2ccc(F)cc2)[C@H]2c3cc(C(=O)N(C)C)n(CCCNc4ccc(C(F)(F)F)cc4Cl)c3C[C@H]2CN1C(=O)c1ccccc1		20 µM (active)
c1csc(CNc2ccnc(-c3ccc4c(c3)OCO4)n2)c1	-22.4% [at 2.29 µM]	
CN1CC(c2ccccc2)C2(COc3ccccc3C2=O)C12C(=O)Nc1ccccc12 (configuration not stated)		3.98 µM (active)
CCOCc1cnc(C)nc1NCC(=O)c1c(C)[nH]c2ccccc12	2.81%	
Cc1ccc(NC(=O)CCC(=O)NNS(=O)(=O)c2ccccc2)c(C)c1	-21.5%	
CCN(C(=O)Cn1c(=O)oc2ccccc21)c1cccc(C(F)(F)F)c1	11.8%	
CN(Cc1ccco1)c1ccnc(-c2ccoc2)n1	27.8% [at 2.29 µM]	
CCC1(C)Cc2c(sc3nnn(CC(=O)Nc4ccc(C)cc4)c(=O)c23)CO1 (configuration not stated)		11.2 µM (active)
Cc1cnc(CNc2ncnc3ccc(-c4ccoc4)cc23)cn1	11.8% [at 2.29 µM]	
CNc1ncncc1-c1ccccc1OC	6.03% [at 2.29 µM]	
C/C(=C\C(=O)c1ccc(Cl)cc1)NCc1ccc2c(c1)OCO2		7.94 µM (active)
CCOC(=O)N1CCN(C(=O)CCn2nc(-c3ccccc3)ccc2=O)CC1	-13.9%	
FC(F)(F)c1cc(CN2CCCC3(CCNCC3)C2)cc(C(F)(F)F)c1	18.9%	

SMILES	activity, negative = inhibition	AC50
CCOC(=O)CSC1=NC(=O)/C(=C\c2ccc(Cl)cc2)S1		1.26 µM (active)
CN(C)C(=O)c1ccc(-c2nc(N(C)Cc3ccco3)c3ccccc3n2)cc1	5.2% [at 2.29 µM]	
CCOC(=O)c1c(NC(=O)c2c(C)noc2C)sc2c1CCCCC2	-13.5%	
COc1ccc(C2C(C(=O)N3CCN(C)CC3)c3ccccc3C(=O)N2C2CCCCC2)cc1 (configuration not stated)	-14%	
CN1CCN(c2ncc3ncc(=O)n(CCc4ccccc4)c3n2)CC1		inactive
CNC(=O)[C@@H]1O[C@@H](n2cnc3c(NCc4cccc(I)c4)ncnc32)[C@H](O)[C@@H]1O	-12%	
Cc1ccc(NC2c3ncccc3C(=O)N2Cc2ccc(F)cc2)cc1 (configuration not stated)		15.8 µM (active)
O=C(O)c1ccc(CNCc2ccccc2)cc1	10.3% [at 11.4 µM]	
COc1ccccc1NC(=O)CN1CCN(C2c3ccccc3-c3ccccc32)CC1		0.794 µM (active)
CCOC(=O)c1c(-c2ccccc2)nc2c(C)cccn12		11.2 µM (active)
COc1ccc2[nH]cc(CCNc3cc(-c4ccc(C(=O)N(C)C)cc4)ncn3)c2c1	8.96% [at 2.29 µM]	
COC(=O)c1ccc(C#CC(NP(=O)(c2ccccc2)c2ccccc2)c2ccccc2)cc1 (configuration not stated)		10 µM (active)
COc1ccccc1N1CCN(C[C@@H](O)COc2cccc3ccccc23)CC1	18.2% [at 25.6 µM]	
CC(C)(C)OC(=O)[C@H]([C@@H]1N[C@@H](C(=O)O)C(C)(C)S1)N1C(=O)c2ccccc2C1=O	19% [at 11.4 µM]	
CC1=NN(c2ccccc2)C(=O)C1C(=O)c1ccc(Cl)cc1 (configuration not stated)		0.562 µM (active)
Cc1cccc(-n2nc([N+](=O)[O-])c(=NCc3cccnc3)n2O)c1		10 µM (active)
CSc1nc(Oc2ccc(=O)[nH]n2)nc(N(C)C)n1	5.69%	
Cc1ccc(SCC(=O)NNC(=O)C2CCCCC2)cc1	7.23%	
c1ccc(Nc2ncncc2-c2ccc3c(c2)OCO3)cc1	-20.1% [at 2.29 µM]	
CS(=O)(=O)c1ccccc1-c1nc(-c2cc(C(F)(F)F)cc(C(F)(F)F)c2)no1	17%	
Cc1ccc2[nH]c3nc(CCCn4ccnc4-c4ccccc4)nnc3c2c1	-17.6% [at 11.4 µM]	
COCCCNC(=O)C1CC(=O)N(CCc2ccc(OC)c(OC)c2)C1 (configuration not stated)	-2.84%	
CN1CCN(c2ncc3nc(-c4ccc(F)cc4)c(=O)n(C4CC4)c3n2)CC1		12.6 µM (active)
CCCN1CCN(CCCNC(=O)Cn2nc(-c3ccc(C)cc3)ccc2=O)CC1	-9.34%	
Cc1noc(C)c1-c1nc(N(C)C)c2ccccc2n1	27.2% [at 2.29 µM]	

SMILES	activity, negative = inhibition	AC50
O=C(CSCc1ccccc1Cl)NNC(=S)Nc1ccccc1		2.51 µM (active)
Cc1ccc(S(=O)(=O)Oc2cc(S(=O)(=O)O)cc3cc(S(=O)(=O)O)cc(N)c23)cc1	-5.74% [at 11.4 µM]	
Cc1cccc(C)c1NC(=O)N1CCC(N2CCCCC2)CC1	18.1%	
CCOC(=O)N1CCN(c2c(-c3ccccc3)c3cc(Cl)ccc3[nH]c2=O)CC1		1.26 µM (active)
O=C(Cc1cccs1)N/N=C/C(Br)=C/c1ccccc1		2.82 µM (active)
Clc1ccc(N2CCCCCC2)nn1		inactive
O=C1c2ccccc2C(=O)c2c(NC3CCCCC3)ccc(Nc3ccc(S(=O)(=O)O)cc3)c21	-7.2% [at 11.4 µM]	
CCCC[C@@H]1C[C@H]1C(NC(=O)c1ccccc1)c1ccccc1 (some centres not stated)		7.94 µM (active)
COc1cc(C2C(C(=O)OCCC#N)=C(C)NC3=C2S(=O)(=O)c2ccccc23)cc(OC)c1OC (configuration not stated)		7.08 µM (active)
CS(=O)(=O)N1CCC[C@@]2(CCN(C(c3ccccc3)c3ccccc3)C2)C1	-11.3%	
CN1CCN(C(c2ccccc2)c2ccccc2)CC1	-7.31% [at 25.6 µM]	
O=C1C[C@@H](O)[C@@H](O)[C@H]2[C@@H]3C(=O)N(Cc4ccccc4)C(=O)[C@@H]3CC[C@H]12	-2.13% [at 11.4 µM]	
O=C1C2[C@@H](c3ccccc3)N[C@@H](c3ccccc3)C1[C@H](c1ccccc1)N[C@H]2c1ccccc1	-3.9% [at 11.4 µM]	
CCCc1nc2ccccc2c(C(=O)OCC(=O)Nc2cccc(S(=O)(=O)N3CCOCC3)c2)c1CC		14.1 µM (active)
CN(C)c1ccc(N=Nc2cccc3ccoc23)cc1	18.2% [at 11.4 µM]	
Cc1sc(=NC(=O)c2ccco2)n(C)c1-c1ccc(F)cc1		8.91 µM (active)
C/C(=N/O)c1ccc2cc(Br)c3ccccc3c2c1	-8.36% [at 11.4 µM]	
CC(=O)OC[C@@H]1O[C@H](CCON=C(C)C)C=C[C@@H]1OC(C)=O	3.94% [at 11.4 µM]	
C#CCCCO/N=C1/[C@H]2O[C@@H]2[C@@H](O)[C@H]2[C@H]1CCn1c(=O)n(C)c(=O)n12	4.28% [at 11.4 µM]	
Cc1ccc(/C(N)=N/OC(=O)Cc2cccs2)cc1		7.08 µM (active)
Cc1ccccc1-c1nc(NC2CCNCC2)c2ccccc2n1	10.8% [at 2.29 µM]	
CC1(C)O[C@H]2[C@@H](O1)[C@@H](On1nnc3ccc(Cl)cc31)O[C@@H]2[C@@H]1COC(C)(C)O1	-3.36% [at 11.4 µM]	
